Unmarked numbers belong to inactive results. Activity calls are given as the source filed them.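 How the source made its calls: active means mean tau seeding fluorescence area under 1% of vehicle, meaning inhibition above a set limit; inactive means the rest.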
molecular target: Microtubule-associated protein tau (Homo sapiens) (UniProt P10636); experiment: blockers of AD brain-seeded tau fibril growth – biochemical, seed amplification, ThT fluorescence, primary screen (AID 2061166); conditions: Recombinant tau seeded by AD brain, ThT fluorescence AUC; at 100 µM; hits give high values
Sequence (P10636 whole entry, looked up): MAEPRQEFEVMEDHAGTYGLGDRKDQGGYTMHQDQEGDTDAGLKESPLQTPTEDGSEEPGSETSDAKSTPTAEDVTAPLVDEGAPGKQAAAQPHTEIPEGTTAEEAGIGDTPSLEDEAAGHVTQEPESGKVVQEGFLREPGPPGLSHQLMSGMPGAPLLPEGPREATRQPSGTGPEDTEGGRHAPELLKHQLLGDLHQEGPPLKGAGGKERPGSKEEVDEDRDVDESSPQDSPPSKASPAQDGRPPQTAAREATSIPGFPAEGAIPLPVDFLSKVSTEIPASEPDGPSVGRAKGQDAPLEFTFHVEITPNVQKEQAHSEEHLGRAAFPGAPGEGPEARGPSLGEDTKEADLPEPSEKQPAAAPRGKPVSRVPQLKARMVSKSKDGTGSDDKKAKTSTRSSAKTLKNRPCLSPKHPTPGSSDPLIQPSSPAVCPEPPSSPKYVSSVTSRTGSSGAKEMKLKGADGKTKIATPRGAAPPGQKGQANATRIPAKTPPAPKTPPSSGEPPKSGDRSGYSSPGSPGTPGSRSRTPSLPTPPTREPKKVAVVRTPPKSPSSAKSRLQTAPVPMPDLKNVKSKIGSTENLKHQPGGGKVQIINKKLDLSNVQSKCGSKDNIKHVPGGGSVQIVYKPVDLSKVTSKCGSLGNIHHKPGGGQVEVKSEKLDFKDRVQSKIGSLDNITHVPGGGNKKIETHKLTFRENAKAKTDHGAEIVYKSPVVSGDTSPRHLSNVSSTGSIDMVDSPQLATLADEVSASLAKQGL

For `N=c1ccc2nc3ccc(N)cc3sc-2c1`, the inhibition was 100% (active).

Compared with `O=C(O)c1cc(-c2ccccc2)nc2ccccc12`, `O=S(=O)(O)c1cc(S(=O)(=O)O)c2c(N=Nc3ccccc3)c(O)ccc2c1` is higher in inhibition: 3.74% for the first, 39% for the second.

First: Nc1ccccc1NC(=O)c1ccc(CNC(=O)OCc2cccnc2)cc1
Second: COc1ccc(Cl)cc1C(=O)NCCc1ccc(S(=O)(=O)NC(=O)NC2CCCCC2)cc1
The inhibition of the first is lower: -34.7% for the first, -30.9% for the second.

Going from `CS(=O)(=O)OCCCCOS(C)(=O)=O` to `CCN(CC)CCNC(=O)c1c(C)[nH]c(/C=C2\C(=O)Nc3ccc(F)cc32)c1C`, the inhibition rises from -40% to 98.6%.

Going from `O=C(c1cc(O)c(O)c(O)c1)c1ccc(O)c(O)c1O` to `O=c1c(O)c(-c2cc(O)c(O)c(O)c2)oc2cc(O)cc(O)c12`, the inhibition falls from 97.9% to 95.3%.

First: Cc1ccsc1C(=CCCN1CCCC(C(=O)O)C1)c1sccc1C (stereo unspecified)
Second: OCCOCCN1CCN(C2=Nc3ccccc3Sc3ccccc32)CC1
The inhibition of the first is lower: 3.27% for the first, 22.2% for the second.

Compared with `CN(C)CCCN1c2ccccc2Sc2ccccc21`, `Cc1ccc(C(=O)c2cc(O)c(O)c([N+](=O)[O-])c2)cc1` is higher in inhibition: 13.2% for the first, 77.7% for the second.

Compared with `CC(OC1OCCN(Cc2n[nH]c(=O)[nH]2)C1c1ccc(F)cc1)c1cc(C(F)(F)F)cc(C(F)(F)F)c1` (stereo unspecified), `OC(c1cc(C(F)(F)F)nc2c(C(F)(F)F)cccc12)C1CCCCN1` (stereo unspecified) is higher in inhibition: 60.4% for the first, 66.4% for the second.

`Cc1ncc(CO)c(CO)c1O` (tested in a mixture with another compound) gave an inhibition of 21.6%.

— PubChem BioAssay AID2061166 (Soto Lab, Mitchell Center for Alzheimers Disease and …, 2025)
